Laboratory results: the supplement of paper PMC10849652
Targets with a hit are over-represented here; the source holds about 7,900 in all. About 0.6% of all pairs of compound and target were hits.

Legend:
Assay in all cases: log2 fold change, soluble protein after heating vs DMSO (PISA); higher = thermal stabilisation; K562 cells, 10 uM, 30 min; active = over 0.2 and 3.5 SD of the protein, either way, in both replicates (recomputed)
[1] = compound: CS(=O)(=O)c1ccc(-c2cnc(N)c(C(=O)Nc3ccccc3)n2)cc1
Method in brief: (§1)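 Soluble protein was defined as the supernatant after 21,000xg for 90 min. It came from K562 cells at 2×10^6 cells/mL given 10 μM compound for 30 min, heated in aliquots for 3 min across 48°C-58°C, pooled, and extracted in PBS with 0.5% NP-40 at 4°C, and was quantified by TMTpro 16plex LC-MS/MS with equalised channel sums. Thermal stability against control samples, from duplicates, is reported as log2 fold change.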

[2] = compound: C[C@@H](Oc1cc(-c2cnn(C3CCNCC3)c2)cnc1N)c1c(Cl)ccc(F)c1Cl [crizotinib]
Method in brief: as §1

[3] = compound: C[C@@H]1COCCN1C2=NC(=NC(=C2)C3(CC3)S(=O)(=O)C)C4=C5C=CNC5=CC=C4
Method in brief: as §1

[4] = compound: C[C@H](C1=CC=C(C=C1)C(=O)NC2=C3C=CNC3=NC=C2)N
Method in brief: as §1

[5] = compound: C[C@H](Nc1ncnc2nc[nH]c12)c1cc2cccc(Cl)c2c(=O)n1-c1ccccc1 [duvelisib]
Method in brief: as §1

[6] = compound: Cc1cc(Nc2cc(CN3CCOCC3)c3nc(C)c(Cc4ccc(Cl)cc4F)n3n2)n[nH]1 [gandotinib]
Method in brief: as §1

[7] = compound: Cc1cc(Nc2cc(N3CCN(C)CC3)nc(Sc3ccc(NC(=O)C4CC4)cc3)n2)n[nH]1 [tozasertib]
Method in brief: as §1

[8] = compound: Cc1cc(SCc2sc(-c3ccc(C(F)(F)F)cc3)nc2C)ccc1OCC(=O)O
Method in brief: as §1

[9] = compound: Cc1ccc(-n2nc(C(C)(C)C)cc2NC(=O)Nc2ccc(OCCN3CCOCC3)c3ccccc23)cc1 [doramapimod]
Method in brief: as §1

[10] = compound: Cc1ccc(C(=O)N(CCCN)[C@@H](c2nc3cc(Cl)ccc3c(=O)n2Cc2ccccc2)C(C)C)cc1 [ispinesib]
Method in brief: as §1

Measured: log2 fold change

ACSM3 (UniProt Q53FZ2)
inactive: [1] -0.001 | [2] -0.002 | [3] 0.027 | [4] -0.095 | [5] -0.131 | [6] -0.037 | [7] -0.001 | [8] 0.049 | [9] 0.023 | [10] 0.226

ATP6V0A1 isoform 3 (UniProt Q93050)
Chain of UniProt Q93050 (Q93050 whole entry, looked up): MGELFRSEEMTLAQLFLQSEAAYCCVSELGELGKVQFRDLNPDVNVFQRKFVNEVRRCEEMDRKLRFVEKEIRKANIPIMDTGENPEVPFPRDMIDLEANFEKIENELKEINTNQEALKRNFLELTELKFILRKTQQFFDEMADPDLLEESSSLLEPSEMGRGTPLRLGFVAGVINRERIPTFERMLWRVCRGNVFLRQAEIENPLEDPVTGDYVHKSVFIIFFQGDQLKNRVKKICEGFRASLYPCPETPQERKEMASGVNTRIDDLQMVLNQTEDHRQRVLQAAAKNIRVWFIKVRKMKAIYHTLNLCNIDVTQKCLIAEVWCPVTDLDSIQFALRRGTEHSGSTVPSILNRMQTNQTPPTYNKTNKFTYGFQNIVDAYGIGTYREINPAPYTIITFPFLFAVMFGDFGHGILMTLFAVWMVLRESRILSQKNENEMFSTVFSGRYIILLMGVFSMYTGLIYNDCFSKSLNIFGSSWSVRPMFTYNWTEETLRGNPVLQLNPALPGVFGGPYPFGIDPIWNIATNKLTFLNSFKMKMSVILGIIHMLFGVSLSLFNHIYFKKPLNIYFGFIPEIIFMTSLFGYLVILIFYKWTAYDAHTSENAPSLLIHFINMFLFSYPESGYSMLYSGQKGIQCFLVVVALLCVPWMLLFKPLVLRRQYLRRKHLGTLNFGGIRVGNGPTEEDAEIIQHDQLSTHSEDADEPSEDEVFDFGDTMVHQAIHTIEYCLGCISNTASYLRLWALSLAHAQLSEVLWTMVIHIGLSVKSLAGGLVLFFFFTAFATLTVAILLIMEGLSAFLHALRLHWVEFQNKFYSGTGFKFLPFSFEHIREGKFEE
inactive: [1] -0.041 | [2] -0.349 | [3] -0.27 | [4] 0.225 | [5] -0.093 | [6] 0.094 | [7] 0.073 | [8] 0.144 | [9] 0.152
active: [10] -0.446

ATG4B isoform 2 (UniProt Q9Y4P1)
inactive: [1] 0.078 | [2] -0.361 | [3] 0.056 | [4] -0.004 | [5] -0.024 | [6] -0.12 | [7] -0.286 | [8] 0.184 | [9] 0.003 | [10] -0.277

AARS2 (UniProt Q5JTZ9)
active: [10] -0.223
inactive: [1] 0.017 | [2] -0.04 | [3] 0.138 | [4] -0.03 | [5] 0.053 | [6] -0.058 | [7] -0.039 | [8] 0.036 | [9] 0.026

ATAD3A isoform 2 (UniProt Q9NVI7)
inactive: [1] 0.003 | [2] -0.191 | [3] -0.052 | [4] 0.101 | [5] -0.083 | [6] 0.032 | [7] 0.005 | [8] 0.075 | [9] 0.057
active: [10] -0.348

BYSL (UniProt Q13895)
inactive: [1] -0.003 | [2] -0.049 | [3] 0 | [4] 0.05 | [5] -0.041 | [6] -0.012 | [7] 0.1 | [8] 0.135 | [9] 0.037 | [10] -0.094

ARFGAP1 (UniProt Q8N6T3)
inactive: [1] 0.009 | [2] 0.094 | [3] 0.048 | [4] -0.016 | [5] -0.011 | [6] -0.038 | [7] 0.138 | [8] 0.047 | [9] -0.13 | [10] 0.008

ATP5ME (UniProt P56385)
inactive: [1] -0.016 | [2] 0.101 | [3] 0.102 | [4] -0.046 | [5] 0 | [6] 0.001 | [7] 0.008 | [8] -0.016 | [9] 0.033 | [10] 0.078

AASDH (UniProt Q4L235)
inactive: [1] -0.04 | [2] 0.07 | [3] 0.142 | [4] -0.058 | [5] 0.01 | [6] -0.066 | [7] -0.017 | [8] -0.034 | [9] -0.161 | [10] -0.236

AIP (UniProt O00170)
inactive: [1] 0.031 | [2] 0.039 | [3] 0.075 | [4] -0.055 | [5] 0.014 | [6] -0.058 | [7] 0.064 | [8] 0.038 | [9] -0.024 | [10] 0.011

B4GALNT1 (UniProt Q00973)
inactive: [1] 0.198 | [2] 0.014 | [3] -0.003 | [4] -0.019 | [5] 0.06 | [6] -0.077 | [7] -0.003 | [8] 0.12 | [9] 0.065 | [10] -0.077

ARFIP1 (UniProt P53367)
Chain of UniProt P53367 (P53367 whole entry, looked up): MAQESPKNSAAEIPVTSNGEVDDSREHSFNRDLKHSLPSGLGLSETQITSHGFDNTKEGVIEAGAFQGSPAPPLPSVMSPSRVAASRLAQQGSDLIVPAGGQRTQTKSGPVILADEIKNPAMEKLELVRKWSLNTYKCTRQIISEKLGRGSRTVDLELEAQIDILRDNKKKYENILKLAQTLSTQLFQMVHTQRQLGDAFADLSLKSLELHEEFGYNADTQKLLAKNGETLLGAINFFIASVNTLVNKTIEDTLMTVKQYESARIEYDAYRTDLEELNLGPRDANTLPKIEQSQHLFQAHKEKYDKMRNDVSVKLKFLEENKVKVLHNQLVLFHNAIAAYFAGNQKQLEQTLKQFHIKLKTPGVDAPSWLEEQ
inactive: [1] 0.833 | [2] -0.309 | [3] 0.026 | [4] -0.061 | [5] 0.161 | [6] -0.223 | [7] -0.065 | [8] 0.014 | [9] 0 | [10] -0.232

ATP2A3 isoform 2 (UniProt Q93084)
inactive: [1] -0.003 | [2] 0.084 | [3] -0.048 | [4] -0.022 | [5] 0.025 | [6] -0.068 | [7] -0.036 | [8] -0.025 | [9] -0.023 | [10] -0.091

ATIC (UniProt P31939)
inactive: [1] 0.108 | [2] 0.092 | [3] 0.101 | [4] -0.083 | [5] 0.023 | [6] 0.066 | [7] 0.018 | [8] -0.015 | [9] -0.029 | [10] 0.096

ARFGEF1 (UniProt Q9Y6D6)
Chain of UniProt Q9Y6D6 (Q9Y6D6 whole entry, looked up): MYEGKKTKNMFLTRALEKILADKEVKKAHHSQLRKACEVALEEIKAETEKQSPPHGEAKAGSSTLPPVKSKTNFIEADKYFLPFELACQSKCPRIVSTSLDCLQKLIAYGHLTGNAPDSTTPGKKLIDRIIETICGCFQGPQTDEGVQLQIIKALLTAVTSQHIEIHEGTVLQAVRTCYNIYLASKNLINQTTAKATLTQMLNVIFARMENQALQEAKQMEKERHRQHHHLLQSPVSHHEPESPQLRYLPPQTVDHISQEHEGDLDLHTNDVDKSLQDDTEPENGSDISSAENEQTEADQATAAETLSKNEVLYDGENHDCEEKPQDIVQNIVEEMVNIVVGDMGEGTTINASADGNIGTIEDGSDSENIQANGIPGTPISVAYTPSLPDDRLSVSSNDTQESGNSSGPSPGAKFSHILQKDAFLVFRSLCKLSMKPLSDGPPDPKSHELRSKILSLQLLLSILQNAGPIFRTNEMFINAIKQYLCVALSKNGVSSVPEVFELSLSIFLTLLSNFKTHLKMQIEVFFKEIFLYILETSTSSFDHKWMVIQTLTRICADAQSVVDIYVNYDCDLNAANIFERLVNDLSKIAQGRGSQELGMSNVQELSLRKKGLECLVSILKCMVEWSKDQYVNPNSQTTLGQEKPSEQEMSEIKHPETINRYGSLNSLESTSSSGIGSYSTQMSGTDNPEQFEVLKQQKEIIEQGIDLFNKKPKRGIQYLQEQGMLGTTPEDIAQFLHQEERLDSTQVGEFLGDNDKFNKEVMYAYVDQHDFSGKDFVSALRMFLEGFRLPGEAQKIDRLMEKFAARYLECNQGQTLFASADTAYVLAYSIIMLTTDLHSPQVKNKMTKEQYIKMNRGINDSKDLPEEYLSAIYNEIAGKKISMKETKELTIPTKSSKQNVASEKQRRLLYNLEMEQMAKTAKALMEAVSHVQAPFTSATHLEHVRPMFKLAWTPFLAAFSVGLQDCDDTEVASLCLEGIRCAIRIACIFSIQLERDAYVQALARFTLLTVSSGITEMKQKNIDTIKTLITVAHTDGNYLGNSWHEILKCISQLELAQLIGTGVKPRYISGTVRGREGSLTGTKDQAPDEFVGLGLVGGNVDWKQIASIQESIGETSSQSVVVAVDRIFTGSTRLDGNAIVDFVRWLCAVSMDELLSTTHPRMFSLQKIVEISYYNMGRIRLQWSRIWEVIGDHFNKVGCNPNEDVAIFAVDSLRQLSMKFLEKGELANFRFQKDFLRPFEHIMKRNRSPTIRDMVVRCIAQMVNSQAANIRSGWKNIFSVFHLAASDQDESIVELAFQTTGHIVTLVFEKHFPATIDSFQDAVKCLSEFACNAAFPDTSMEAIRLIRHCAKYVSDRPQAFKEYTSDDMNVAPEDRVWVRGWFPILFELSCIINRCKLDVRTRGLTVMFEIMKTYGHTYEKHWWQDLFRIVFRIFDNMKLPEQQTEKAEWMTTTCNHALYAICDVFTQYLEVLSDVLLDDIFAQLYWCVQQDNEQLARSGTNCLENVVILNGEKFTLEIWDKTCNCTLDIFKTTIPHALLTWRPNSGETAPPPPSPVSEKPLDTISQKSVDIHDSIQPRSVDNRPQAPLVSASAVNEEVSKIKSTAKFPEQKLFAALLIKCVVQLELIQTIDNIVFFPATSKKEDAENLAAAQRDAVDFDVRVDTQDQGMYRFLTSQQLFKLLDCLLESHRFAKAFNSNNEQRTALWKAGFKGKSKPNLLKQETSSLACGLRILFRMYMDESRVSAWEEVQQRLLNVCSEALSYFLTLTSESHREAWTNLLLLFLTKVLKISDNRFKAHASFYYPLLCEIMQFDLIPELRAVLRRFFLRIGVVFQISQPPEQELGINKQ
inactive: [1] 0.03 | [2] -0.135 | [3] 0.022 | [4] 0.052 | [5] 0.021 | [6] -0.014 | [7] 0.049 | [8] 0.004 | [9] 0.067 | [10] -0.024

ADD2 (UniProt P35612)
inactive: [1] 0.021 | [2] -0.005 | [3] 0.022 | [4] -0.052 | [5] 0.017 | [6] -0.042 | [7] -0.057 | [8] -0.029 | [9] 0.016 | [10] 0.088

ARAF (UniProt P10398)
Chain of UniProt P10398 (P10398 whole entry, looked up): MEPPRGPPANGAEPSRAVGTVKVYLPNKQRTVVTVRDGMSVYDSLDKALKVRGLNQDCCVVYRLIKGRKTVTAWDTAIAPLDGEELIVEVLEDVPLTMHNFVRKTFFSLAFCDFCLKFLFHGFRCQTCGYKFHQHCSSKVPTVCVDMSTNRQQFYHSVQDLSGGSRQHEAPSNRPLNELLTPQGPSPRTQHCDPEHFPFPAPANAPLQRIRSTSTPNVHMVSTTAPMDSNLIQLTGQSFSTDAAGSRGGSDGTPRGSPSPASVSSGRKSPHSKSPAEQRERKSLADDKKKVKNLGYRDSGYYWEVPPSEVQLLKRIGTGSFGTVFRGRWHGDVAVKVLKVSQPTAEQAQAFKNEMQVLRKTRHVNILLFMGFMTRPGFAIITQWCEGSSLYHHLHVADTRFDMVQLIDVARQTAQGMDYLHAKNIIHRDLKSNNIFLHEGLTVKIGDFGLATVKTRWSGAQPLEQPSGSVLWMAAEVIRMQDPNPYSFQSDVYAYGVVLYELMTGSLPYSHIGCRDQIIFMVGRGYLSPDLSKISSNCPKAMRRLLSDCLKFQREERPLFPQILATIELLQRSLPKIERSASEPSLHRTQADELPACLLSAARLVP
inactive: [1] 0.012 | [2] -0.093 | [3] 0.059 | [4] 0.112 | [5] -0.009 | [6] 0.039 | [7] -0.074 | [8] 0.081 | [9] -0.035 | [10] -0.051

ATOX1 (UniProt O00244)
Chain of UniProt O00244 (O00244 whole entry, looked up): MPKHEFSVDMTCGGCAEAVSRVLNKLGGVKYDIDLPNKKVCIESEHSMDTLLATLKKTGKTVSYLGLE
inactive: [1] -0.051 | [2] -0.057 | [3] 0.235 | [4] -0.269 | [5] 0.144 | [6] 0.068 | [7] 0.038 | [8] -0.071 | [9] 0.051 | [10] 0.212

AKAP8 (UniProt O43823)
inactive: [1] 0.047 | [2] -0.104 | [3] 0.077 | [4] 0.062 | [5] 0.032 | [6] -0.036 | [7] 0.005 | [8] 0.061 | [9] 0.033 | [10] -0.103

ACAD9 (UniProt Q9H845)
inactive: [1] 0.01 | [2] 0.035 | [3] 0.021 | [4] -0.061 | [5] 0.048 | [6] -0.03 | [7] -0.016 | [8] -0.052 | [9] -0.002 | [10] 0.059

ABCA3 (UniProt Q99758)
inactive: [1] 0.111 | [3] 0.174 | [4] 0.073 | [5] 0.035 | [6] 0.036 | [7] 0.005 | [8] 0.014 | [9] 0.031
active: [2] -0.361 | [10] -0.502

ARMC8 (UniProt Q8IUR7)
inactive: [1] 0.005 | [2] 0.013 | [3] 0.005 | [4] -0.015 | [5] 0.07 | [6] -0.045 | [7] 0.063 | [8] 0.165 | [9] 0.014 | [10] 0.051

ABHD16A (UniProt O95870)
inactive: [1] -0.012 | [2] 0.277 | [3] 0.029 | [4] 0.033 | [5] 0.014 | [6] 0.158 | [7] -0.009 | [8] 0.012 | [9] 0.136 | [10] 0.125

ADAM15 (UniProt Q13444)
Chain of UniProt Q13444 (Q13444 whole entry, looked up): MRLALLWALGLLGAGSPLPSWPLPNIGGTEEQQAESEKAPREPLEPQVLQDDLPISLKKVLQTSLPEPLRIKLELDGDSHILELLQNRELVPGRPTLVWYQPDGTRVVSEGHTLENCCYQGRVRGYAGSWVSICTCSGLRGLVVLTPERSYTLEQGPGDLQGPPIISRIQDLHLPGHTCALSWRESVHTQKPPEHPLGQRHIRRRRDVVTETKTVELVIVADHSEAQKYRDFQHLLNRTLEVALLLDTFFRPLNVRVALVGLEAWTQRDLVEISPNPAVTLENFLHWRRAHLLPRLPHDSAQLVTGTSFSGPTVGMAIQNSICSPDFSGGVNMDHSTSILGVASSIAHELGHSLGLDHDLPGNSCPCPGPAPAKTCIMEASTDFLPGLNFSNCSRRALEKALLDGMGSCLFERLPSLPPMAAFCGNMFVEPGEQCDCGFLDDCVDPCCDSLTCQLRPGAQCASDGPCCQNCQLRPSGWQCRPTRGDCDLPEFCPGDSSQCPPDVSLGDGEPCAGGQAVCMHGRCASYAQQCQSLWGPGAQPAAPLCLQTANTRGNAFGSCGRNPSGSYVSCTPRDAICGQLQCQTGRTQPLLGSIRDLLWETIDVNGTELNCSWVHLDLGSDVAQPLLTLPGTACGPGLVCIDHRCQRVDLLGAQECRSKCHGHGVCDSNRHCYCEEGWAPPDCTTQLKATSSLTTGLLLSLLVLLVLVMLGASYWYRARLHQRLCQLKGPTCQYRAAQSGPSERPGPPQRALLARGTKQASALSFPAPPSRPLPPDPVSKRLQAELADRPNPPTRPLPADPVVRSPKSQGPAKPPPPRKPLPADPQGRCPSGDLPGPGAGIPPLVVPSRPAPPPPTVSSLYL
inactive: [1] 0 | [2] 0.097 | [3] 0.015 | [4] -0.047 | [5] 0.119 | [6] -0.047 | [7] -0.067 | [8] -0.047 | [9] 0.033 | [10] -0.119

ALDH2 (UniProt P05091)
inactive: [1] -0.047 | [2] -0.044 | [3] 0.051 | [4] -0.038 | [5] 0.056 | [6] -0.088 | [7] -0.039 | [8] 0.022 | [9] 0.033 | [10] -0.023

ALDH6A1 (UniProt Q02252)
inactive: [1] -0.008 | [2] 0.042 | [3] 0.109 | [4] 0.009 | [5] 0.106 | [6] -0.057 | [7] -0.054 | [8] 0.008 | [9] 0.033 | [10] -0.042

BRIP1 (UniProt Q9BX63)
inactive: [1] 0.13 | [2] 0.019 | [3] 0.151 | [4] -0.005 | [5] 0.042 | [6] -0.035 | [7] 0.183 | [8] 0.009 | [9] -0.088 | [10] 0.018

AP2S1 (UniProt P53680)
Chain of UniProt P53680 (P53680 whole entry, looked up): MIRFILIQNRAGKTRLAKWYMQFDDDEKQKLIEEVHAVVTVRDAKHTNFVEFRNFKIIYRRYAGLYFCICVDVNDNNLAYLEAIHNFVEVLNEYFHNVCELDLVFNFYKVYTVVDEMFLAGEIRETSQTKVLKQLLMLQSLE
inactive: [1] -0.022 | [2] -0.106 | [3] 0.453 | [4] -0.151 | [5] 0.04 | [6] -0.046 | [7] -0.054 | [8] 0.046 | [9] 0.031 | [10] 0.077

ANP32E (UniProt Q9BTT0)
Chain of UniProt Q9BTT0 (Q9BTT0 whole entry, looked up): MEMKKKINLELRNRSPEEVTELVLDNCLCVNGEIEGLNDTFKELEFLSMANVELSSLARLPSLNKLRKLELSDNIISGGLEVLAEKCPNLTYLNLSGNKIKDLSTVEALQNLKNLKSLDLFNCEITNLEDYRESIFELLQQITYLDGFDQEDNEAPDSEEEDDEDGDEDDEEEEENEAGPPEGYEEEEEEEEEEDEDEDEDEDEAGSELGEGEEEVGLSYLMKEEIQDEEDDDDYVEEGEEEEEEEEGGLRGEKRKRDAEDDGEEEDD
inactive: [1] -0.021 | [2] 0.055 | [3] 0.12 | [4] -0.16 | [5] 0.036 | [6] -0.082 | [7] 0.096 | [8] 0.026 | [9] -0.014 | [10] 0.002
